High-throughput results deposited in PubChem by Sanford-Burnham Center for Chemical Genomics.
Only some compounds are listed: those with a hit (about 3.2% of all), similar ones and a draw of the others.
PfGluPho inh = PfG6PD (Plasmodium falciparum) enzyme inhibition. PfGluPho enzyme, NADPH resazurin-diaphorase fluorescence. inhibition, % at 20 µM. hit rate 0.78% among 350,000. AID 504690;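 active = inhibition reaching at least a set limit at 20 µM in the primary screen, cut at about 59% in these data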;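 also: 0% = DMSO wells with substrate and 100% = DMSO wells lacking glucose-6-phosphate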
FAS-TE inh = blocks the thioesterase domain of human fatty acid synthase; AID 602261; inhibition, % at 15 µM; P49327; recombinant FAS-TE, OMFH fluorogenic substrate, fluorescence endpoint; hit rate 0.67% among 360,000;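 active = compounds whose normalised, plate-corrected inhibition of enzyme fluorescence in the single-dose primary screen is 50% or more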;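 also: 0% = DMSO with enzyme and 100% = substrate without enzyme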
Cardio protect = protects H9c2 cardiomyocytes from peroxide injury. hit rate 0.63% among 360,000. H2O2 injury protection, ATPLite, 2 h. protection from H2O2 cell death, % at 20 µM;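 active = compounds giving at least 50% protection of heart cells from peroxide-induced death in the single-dose screen, raw or plate-pattern-corrected value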;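 also: 0% = DMSO wells with peroxide and 100% = DMSO wells without peroxide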
CRFBP-R2 block = antagonists of CRF-binding protein/CRF-R2 receptor complex | HEK293 CRF-R2/CRF-BP, CRF-induced calcium fluorescence | inhibition, % at 11.8 µM | hit rate 0.59% among 350,000;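 active = inhibition of the ligand-induced calcium signal above about 50% at the single tested concentration, limit read from the data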
CRFR2-BP ag = agonists of human CRF-binding protein/CRF-R2 receptor complex; HEK293 CRF-R2/CRF-BP, calcium dye fluorescence (FLIPR); percent of saturating CRF peptide response; activation, % at 13.2 µM; hit rate 0.46% among 350,000; AID 588473;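 active = activation of at least 50%, plus an integration ratio under a set limit after plate pattern correction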;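 also: plate controls were neutral control wells without compound for no effect and CRF at EC100 for full effect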
aDG glyco act = alpha-DG glycosylation activation; AID 624168; Pro5-aDG cells, alpha-DG glycosylation AlphaScreen (IIH6); 0% Pro5, 100% B10-LARGE cell signal; hit rate 0.22% among 360,000; activation, % at 10 µM;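 active = activation of at least 8% versus controls, or a plate z-score of at least 8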;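 also: Pro5 are CHO cells carrying HIG-tagged alpha-DG that lacks glycosylation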
aDG glyco conf = confirmation of alpha dystroglycan glycosylation activators | activation, % at 10 µM (by protocol) | shares compounds with aDG glyco act | Pro5-aDG cells, alpha-DG glycosylation, IIH6 AlphaLISA; scaled to LARGE-overexpressing B10 cells as 100% | hit rate 17% among 600;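 active = activation of at least 7% in one or more replicates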;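 also: cells exposed to compound for two days before detection; 0% = DMSO-treated Pro5 cells and 100% = DMSO-treated B10-LARGE cells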
The depositor's hits bear a star.

COc1ccc(C2N=C(c3ccccc3)NO2)cc1OC (stereo unspecified) was read as PfGluPho inh -7, FAS-TE inh -2, Cardio protect -6, CRFBP-R2 block 2, CRFR2-BP ag 2, aDG glyco act 2.8* and aDG glyco conf 0.
`Nc1nc(-c2cccnc2)nn1S(=O)(=O)c1ccccc1` gave PfGluPho inh 0, FAS-TE inh -6, Cardio protect 1, CRFBP-R2 block 14, CRFR2-BP ag -1, aDG glyco act 7.2* and aDG glyco conf 0.
For CC(Sc1cccc[n+]1[O-])C(=O)Nc1ccc(Oc2ccccc2)cc1 (stereo unspecified) the results were PfGluPho inh 3, FAS-TE inh -1, Cardio protect -1, CRFBP-R2 block 19, CRFR2-BP ag 0 and aDG glyco act 0.
Screening CCN1C[C@@H]2[C@@H]3C(=O)N(C)C(=O)[C@@H]3[C@](CC)(C1=O)N2C(=O)c1ccc(C)cc1 returned PfGluPho inh 7, FAS-TE inh -6, Cardio protect 1, CRFBP-R2 block 3, CRFR2-BP ag -2 and aDG glyco act 0.
`CC/C(=N\NC(=O)C1CCCC1)c1cccc(Br)c1` gave PfGluPho inh 4, FAS-TE inh 2, Cardio protect 4, CRFBP-R2 block -21, CRFR2-BP ag -1 and aDG glyco act 0.
For O=C(NCc1ccc(F)cc1)c1cccc(S(=O)(=O)N2CCCC2)c1 the results were PfGluPho inh 3, FAS-TE inh 7, Cardio protect 2, CRFBP-R2 block 0, CRFR2-BP ag -1 and aDG glyco act 0.
Screening CCCCCCCC/C=C\CCCCCCCC(=O)NCCO returned PfGluPho inh 9, FAS-TE inh 12, Cardio protect -3, CRFBP-R2 block -23, CRFR2-BP ag 3 and aDG glyco act 0.
`Cc1nn(CCC(=O)O)c2nc(-c3cccnc3)cc(C(F)(F)F)c12` gave PfGluPho inh 4, FAS-TE inh -3, Cardio protect -2, CRFBP-R2 block 8, CRFR2-BP ag 6 and aDG glyco act 0.
For CN1CCN(c2ncnc3c2ncn3[C@H]2CN(Cc3ccc(-c4ccccc4)cc3)C[C@@H](CO)O2)CC1 the results were FAS-TE inh -1, Cardio protect -9, aDG glyco act 9.6* and aDG glyco conf 9.8*.
COc1ccccc1C(=O)COC(=O)c1cc(S(=O)(=O)N2CCCCC2)ccc1N1CCOCC1 was read as PfGluPho inh 1, FAS-TE inh 38, Cardio protect 0, CRFBP-R2 block 12, CRFR2-BP ag -2 and aDG glyco act 0.
Screening O=C(NCCCN1CCOCC1)c1[nH]c(C(F)(F)F)nc1-c1ccccc1 returned FAS-TE inh -7, Cardio protect -2 and aDG glyco act 0.
`COC(=O)C1=C(C)NC(=S)NC1c1ccc(OC(=O)c2ccco2)cc1` (stereo unspecified) gave PfGluPho inh -20, FAS-TE inh -3, Cardio protect 5, CRFBP-R2 block 13, CRFR2-BP ag -3, aDG glyco act 5.3* and aDG glyco conf 2.
`Cc1cccc(S(=O)(=O)c2c(N)n(Cc3ccco3)c3nc4ccccc4nc23)c1` gave PfGluPho inh 10, FAS-TE inh 2, Cardio protect -4, CRFBP-R2 block -93, CRFR2-BP ag 97*, aDG glyco act 21* and aDG glyco conf 1.
Cc1onc(-c2ccccc2)c1CNS(=O)(=O)c1ccccc1[N+](=O)[O-] was read as PfGluPho inh -4, FAS-TE inh 4, Cardio protect -6, CRFBP-R2 block 7, CRFR2-BP ag 1, aDG glyco act 2.6* and aDG glyco conf -1.
For Nc1ncnc(Oc2ccccc2F)c1[N+](=O)[O-] the results were PfGluPho inh 1, FAS-TE inh -5, Cardio protect 2, CRFBP-R2 block -16, CRFR2-BP ag 1 and aDG glyco act 0.
`Cc1noc(C)c1C(=O)OC(C)C(=O)Nc1ccc([N+](=O)[O-])cc1C(F)(F)F` (stereo unspecified) gave PfGluPho inh -19, FAS-TE inh -1, Cardio protect -3, CRFBP-R2 block 7, CRFR2-BP ag -1 and aDG glyco act 0.
`CC1(C(=O)NS(=O)(=O)C2CC2)CCCN(C(=O)/C=C/c2ccccc2)C1` (stereo unspecified) gave FAS-TE inh -8, Cardio protect 2 and aDG glyco act 0.
C=CCNC(=S)N/N=C/c1ccc(C(C)(C)C)cc1 was read as PfGluPho inh -1, FAS-TE inh 23, Cardio protect -14, CRFBP-R2 block -3, CRFR2-BP ag -2, aDG glyco act 8.6* and aDG glyco conf 2.
C[C@H]1CN([C@@H](C)CO)S(=O)(=O)c2ccc(Br)cc2O[C@H]1CN(C)C(=O)CN(C)C was read as FAS-TE inh -9, Cardio protect 2, aDG glyco act 10* and aDG glyco conf 2.
CN1CCN(c2ccc(S(=O)(=O)N3CCCCC3)cc2NC(=O)/C=C/c2ccc(OC(F)F)cc2)CC1 was read as PfGluPho inh 14, FAS-TE inh 6, Cardio protect 13, CRFBP-R2 block -12, CRFR2-BP ag 3, aDG glyco act 7.5* and aDG glyco conf 17*.
For COc1ccc(NC(=O)CC(=O)Nc2ccc(OC)cc2OC)c(OC)c1 the results were PfGluPho inh 14, FAS-TE inh 0, Cardio protect 2, CRFBP-R2 block 6, CRFR2-BP ag 1 and aDG glyco act 0.
NC(c1csc(Nc2cc(Oc3ccccc3)ncn2)n1)C1CCCCC1 (stereo unspecified) was read as FAS-TE inh -1, Cardio protect -8, aDG glyco act 9.7* and aDG glyco conf 11*.
`CCn1ccnc1CN(C)Cc1c(C(=O)N2C[C@@H](C)O[C@@H](C)C2)nc2ccc(Cl)cn12` gave PfGluPho inh -6, FAS-TE inh -4, Cardio protect 2, CRFBP-R2 block 13, CRFR2-BP ag -1 and aDG glyco act 0.
`N/C(=N\OC(=O)COc1ccc(Br)cc1Cl)c1ccccn1` gave PfGluPho inh -6, FAS-TE inh 6, Cardio protect -14, CRFBP-R2 block 8, CRFR2-BP ag 0, aDG glyco act 14* and aDG glyco conf 0.
For CC(CNC(=O)c1cc(COc2ccc3ncccc3c2)on1)c1ccccc1 (stereo unspecified) the results were PfGluPho inh 20, FAS-TE inh 17, Cardio protect -17, CRFBP-R2 block -14, CRFR2-BP ag -1, aDG glyco act 4.7* and aDG glyco conf 2.
